In PubChem BioAssay AID588342 (National Center for Advancing Translational Sciences (NCATS), 2011) one finds Potency data, which are given here for 66 compounds.

About 25,000 (6.9%) of roughly 360,000 compounds were called active. A call without a number means that no potency is given here. Not shown: some 9% with an inconclusive outcome. Calls follow the shape of the dose curve; as a rule, active = well fitted inhibition curve with a large enough effect; inconclusive = small, poorly fitted or top-dose-only effect; inactive = flat fitted curve, though single readings scatter. The full list was thinned out, with actives kept by preference.
Potency is read from the fitted curve at half-maximal effect.

The target of this assay is Luciferin 4-monooxygenase (Photinus pyralis) (UniProt P08659). As to the kind of experiment: qHTS profiling assay for firefly luciferase inhibitor/activator using purifed enzyme and Km concentrations of substrates (counterscreen for miR-21 project). Also: nearly all actives have a fitted effect of over 55% in size. Particulars: purified FLuc, luminescence inhibition; series mostly up to 57.5 µM. In short, it runs like this: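 Purified P. pyralis luciferase, 10 nM final, with Km-level 10 uM D-luciferin and 10 uM ATP in 50 mM Tris acetate pH 7.5, 10 mM Mg acetate, 0.01% Tween-20, 0.05% BSA; 6-point qHTS titration about 60 µM downward; luminescence read.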
Sequence of Luciferin 4-monooxygenase (Photinus pyralis) (P08659 whole entry, looked up): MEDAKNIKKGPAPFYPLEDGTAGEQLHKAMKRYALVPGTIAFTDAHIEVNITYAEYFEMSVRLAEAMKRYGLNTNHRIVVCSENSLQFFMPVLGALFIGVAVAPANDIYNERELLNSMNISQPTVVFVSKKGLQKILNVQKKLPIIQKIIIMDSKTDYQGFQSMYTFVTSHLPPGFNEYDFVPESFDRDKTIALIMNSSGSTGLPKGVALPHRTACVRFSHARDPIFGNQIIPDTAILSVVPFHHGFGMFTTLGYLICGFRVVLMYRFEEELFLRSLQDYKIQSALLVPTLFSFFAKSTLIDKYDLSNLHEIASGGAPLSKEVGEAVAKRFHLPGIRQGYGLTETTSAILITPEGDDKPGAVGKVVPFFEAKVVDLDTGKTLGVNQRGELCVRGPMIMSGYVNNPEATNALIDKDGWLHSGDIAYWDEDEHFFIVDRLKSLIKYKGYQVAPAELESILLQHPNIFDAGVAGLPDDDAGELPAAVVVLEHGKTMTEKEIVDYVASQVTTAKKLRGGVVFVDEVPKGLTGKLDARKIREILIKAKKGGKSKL
Background: Quantitative high-throughput screening tests each substance at several concentrations.
Regarding `C=CCNC(=S)N1CCN(CCN=Cc2c(C)[nH]n(-c3ccc([N+](=O)[O-])cc3)c2=O)CC1`, the Potency entry was “inactive”.
As for `O=C(NCC1CCCO1)c1cc2c(s1)CCCC2` (stereo unspecified), the Potency is 12 µM (active).
Next, `CCOc1ccc(CCNC(=O)c2cc3c(=O)n(C)c4ccccc4c3n2C)cc1`: “inactive”; `CCc1cc2c(cc3c(=O)n(CC(=O)NCc4cccc(Cl)c4)nc(CC)n32)s1`: “inactive”; `CC(NCC(=O)Nc1ccccc1C(=O)NC1CC1)c1ccccc1Cl` (stereo unspecified): “inactive”.
Next, `CC(C)CN(C(=O)CSc1nncn1C)C1CCS(=O)(=O)C1` (stereo unspecified): “inactive”; `CC1(c2ccc(Cl)cc2Cl)NC(=O)N(CC(=O)Nc2cccnc2Cl)C1=O` (stereo unspecified): “inactive”.
`CCOC(=O)c1ccc(NC(=O)Cn2c(=O)n(-c3ccc(C)cc3)c(=O)c3c2cnn3C)cc1`: the Potency result is “inactive”.
As for `CC(=O)N1c2ccc(S(=O)(=O)N3CCCCCC3)cc2CC1C(=O)NCc1ccccc1C` (stereo unspecified), the entry is “inactive”; as for `O=C(Cc1cc(=O)[nH][nH]1)N/N=C/c1ccccc1[N+](=O)[O-]`, “inactive”.
In the case of `O=C(CN1CCCCCC1)Nc1c(Cl)cc(Cl)cc1Cl`, the Potency was 15.1 µM (active).
Next, `O=C(CNC(=O)c1cccnc1)N/N=C/c1cc(Br)c(O)c(Br)c1`: “inactive”.
`O=C(Nc1ccc2nc(SCC(=O)N3CCCc4ccccc43)sc2c1)c1ccc(Cl)cc1`: the Potency entry was “inactive”.
In the case of `CCOc1ccc(NC(=O)c2c(NC(=O)Cc3ccccc3)sc3c2CCC(C)C3)cc1` (stereo unspecified), the Potency entry was “inactive”.
As for `CCOC(=O)c1cnc(SCc2nc(N)nc(Nc3ccc(OC)cc3)n2)nc1N`, the figure is 19 µM (active); as for `COc1ccc(CCNC(=O)c2cc3cccc4c3n2CC(C)S4)c(OC)c1OC` (stereo unspecified), “inactive”; as for `CCN1CCN(CCCNC(=O)c2cnn(-c3ccc(C)cc3C)c2C2CCN(C(=O)OC(C)(C)C)CC2)CC1`, “inactive”.
As for `CCOc1cccc2c1OC1(CCCCC1)N1N=C(c3cccnc3)CC21` (stereo unspecified), the figure is 19 µM (active); as for `CC1(C)CCSC(/C=C/c2ccccc2)=N1`, 13.5 µM (active); as for `Cc1ccc2nc(COc3ccc(NC(=O)COc4ccccc4F)cc3)cc(=O)n2c1`, “inactive”.
On to `Cc1ccc2nc(COc3ccccc3NC(=O)Nc3ccc(F)c(Cl)c3)cc(=O)n2c1`, for which the Potency result was “inactive”.
As for `CCCCNC(=O)c1cc(-c2ccc(Cl)c(Cl)c2)on1`, the entry is “inactive”.
Regarding `Cc1c(NS(=O)(=O)c2ccc(Cl)cc2)c(=O)n(-c2ccccc2)n1C`, the Potency result was “inactive”.
As for `COc1ccc(NC(=O)c2cc3cc(C)ccc3n2C)cc1`, the entry is “inactive”.
Next, `COc1ccc(C/C(C)=N/NC(=O)c2cc(C)oc2C)cc1`: “inactive”; `COc1ccc(NC(=O)CSc2nnc(C3CC3)n2C)cc1S(=O)(=O)N1CCCCC1`: “inactive”; `COc1cccc(C(=O)Nc2nc3ccc(S(C)(=O)=O)cc3s2)c1`: 6.01 µM (active).
As for `O=C(Cn1nc(Cc2cccnc2)c2ccccc2c1=O)N1CCN(c2ccccc2F)CC1`, the entry is “inactive”; as for `CCC1CCCCN1C(=O)Cn1c(=O)n(CCCCCC(=O)NCc2ccccc2)c(=O)c2sccc21` (stereo unspecified), “inactive”; as for `CC(=O)c1ccc2c(c1)c1ccccc1n2CC(C)C`, “inactive”.
In the case of `N#CCC(=O)N/N=C/c1cn(Cc2ccc3ccccc3c2)c2ccccc12`, the Potency entry is “inactive”.
`Cc1ccc(-n2c(SCC(=O)Nc3ccc4c(c3)OCO4)nnc2-c2ccoc2C)cc1`: the Potency entry was “inactive”.
As for `O=C1CCCc2c1nc(-c1cccc(Cl)c1)n2O`, the entry is “inactive”; as for `O=C(c1c(Cl)nc2sccn12)N1CCCc2ccccc21`, “inactive”; as for `CCCCSc1ncnc2c1sc1nc(N3CCOCC3)c3c(c12)CCCC3`, “inactive”.
For `O=C(NCCCc1ccccc1)c1ccc2c(c1)sc1nc(-c3ccc(F)cc3)cn12`, the Potency entry was “inactive”.
Next, `O=C(NCc1cccnc1)c1cn(-c2ccccc2)nc1-c1cccs1`: 6.01 µM (active); `O=C(C1CCN(CC2CCCCC2)CC1)N1CCCC1`: “inactive”.
As to `O=C(O)c1cccc(S(=O)(=O)N2CC=C(c3ccccc3)CC2)c1`, the Potency entry was “inactive”.
As for `COc1cccc(CNC(=O)CN2C(=O)NC(Cc3ccccc3)(c3ccccc3)C2=O)c1` (stereo unspecified), the entry is “inactive”; as for `COc1ccc(-c2nc(Cn3c(=O)cc(C)c4c(C)nn(-c5ccccc5)c43)c(C)o2)cc1OC`, “inactive”; as for `Cc1ccc(-c2nn(CCC(=O)Nc3ccc(OC(F)(F)F)cc3)c(=O)c3ccccc23)cc1`, “inactive”.
As for `O=C(NCc1ccc(F)cc1)c1ccc(Cn2c(SCc3ccc(F)cc3)nc3cccnc32)cc1`, the figure is 4.78 µM (active); as for `COC(=O)c1ccc2c(c1)N(CC(=O)Nc1ccc(C)c(C)c1)C(=O)c1ccccc1S2`, “inactive”.
Regarding `O=C(CSc1nccn1C1CCCC1)Nc1cc(C(F)(F)F)ccc1Cl`, the Potency entry is “inactive”.
As for `Cc1ccc(S(=O)(=O)NCCC(=O)NNC(=O)C2COc3ccccc3O2)cc1` (stereo unspecified), the entry is “inactive”; as for `COc1ccc(-c2nn(CC(=O)NC3CCCC3)c3c2cnc2ccc(F)cc23)cc1`, “inactive”; as for `CCOc1ccccc1NC(=O)Cn1c(=O)n(Cc2ccccc2)c(=O)c2c(C)c(C(=O)N(C)C)sc21`, “inactive”.
`CCC(NC(=O)c1ccccc1NC(=O)c1ccccc1)C(=O)NNC(=O)CSc1nc2ccccc2o1` (stereo unspecified): the Potency entry is “inactive”.
Next, `CCCn1c(NCc2ccccc2F)nc2ccccc21`: “inactive”; `O=C(CNC(=O)C1COc2ccccc2O1)N/N=C/c1cc(Br)c(O)c(Br)c1` (stereo unspecified): “inactive”.
Next, `COc1ccc(CC(=O)NCC(=O)N/N=C/c2cc(Br)ccc2OC)cc1`: “inactive”.
`Cc1cccc(NC(=O)c2ccc3nc(C(C)C)oc3c2)c1C`: the Potency result was “inactive”.
As for `CC1CCCN(c2csc3ccc(F)cc3c2=O)C1` (stereo unspecified), the figure is 6.01 µM (active).
Take `COc1ccccc1C(=O)Nc1c(C(=O)N(C)Cc2ccccc2)sc2nc(C)c(Cl)c(C)c12`: the Potency entry is “inactive”.
Next, `CCN(Cc1ccccc1)C(=O)CCS(=O)(=O)c1ccc2c(c1)oc(=O)n2C`: “inactive”.
Next, `c1ccc(-c2ccc(OCCN3CCOCC3)cc2)cc1`: 16.9 µM (active).
Next, `Cc1ccc(C(=O)NNc2ncnc3ccccc23)cc1`: 8.49 µM (active).
Take `O=C(O)c1ccc(N=NN2CCOCC2)cc1`: the Potency result was “inactive”.
Next, `C=CCSc1ccc(S(=O)(=O)N2CCN(C)CC2)cn1`: “inactive”.
Next, `CN1CCN(S(=O)(=O)c2ccc(N3CCN(c4ccccc4O)CC3)c([N+](=O)[O-])c2)CC1`: “inactive”.
As for `O=C(/C=C/c1cnc2ccccc2n1)NC1CCCCCC1`, the figure is 13.5 µM (active); as for `CCN(Cc1ccccc1)Cc1c(O)ccc2c(=O)c(-c3ccc(Cl)cc3Cl)coc12`, “inactive”; as for `O=C(CCc1cn(Cc2ccc(F)cc2)c2ccccc12)NC1CCCCC1`, “inactive”.
Take `CC(C)(C)c1cc2cccnc2n1Cc1ccccc1`: the Potency result was “inactive”.
Next, `COc1cc(Cl)ccc1OCc1cc(C(=O)N(C)CCc2c(C)n[nH]c2C)no1`: “inactive”.
